# From PubChem BioAssay AID493179 (National Center for Advancing Translational Sciences (NCATS), 2011)
# Records with an inconclusive call do not appear. Values without a mark were called inactive. The source made the active and inactive calls. Calls follow the shape of the dose curve; as a rule, active = well fitted inhibition curve with a large enough effect; inconclusive = small, poorly fitted or top-dose-only effect; inactive = flat fitted curve, though single readings scatter.
# Test: Secondary Assay for General miRNAs Modulators and/or Inhibitors/Activators of miR-21: miR-30 Firefly Luciferase Assay for second round cherrypicks
# Settings: HeLa miR-30 FLuc reporter, luminescence, 48 h; series mostly up to 38.3 µM; activity change, negative = inhibition: at the top concentration
# Source text: MLPCN Grant: 1 R21 NS059478-01 Assay Provider: Qihong Huang, The Wistar Institute NCGC Assay Overview: MicroRNAs (miRNAs) are endogenously encoded small (~20-25 nucleotides), nonprotein-coding RNAs that are involved in post-transcriptional repression of target messenger RNAs (mRNAs) (Le and Hannon, 2004). Estimated to be involved in the regulation of 30% of all protein-coding mRNAs (Filipowicz et al., 2008), miRNAs play a significant role in many biological processes including cellular differentiation and tissue development (Ghildiyal and Zamore, 2009). […] Compounds active in the miR-21 FLuc assay were clustered using Leadscope and active chemical series were prioritized based on chemical properties, potential for medicinal chemistry optimization, and SAR. Within each chemical series, representative compounds were re-acquired to test for activity in a secondary assay based on the quality of their CRC, efficacy, and potency. The secondary assay to determine if compounds active in the miR-21 FLuc assay were potentially specific for miR-21 and were not general modulators of the miRNA pathway was another cell-based FLuc reporter gene assay, this time targeting miR-30. Compounds found active in both the miR-21 FLuc and miR-30 FLuc assays are not considered miR-21 specific compounds, and may be general miRNA modulators.
# NCGC Assay Protocol Summary: Reagents: HeLa cells stably expressing firefly luciferase (FLuc) under the control of a CMV promoter (upstream) and a miR-30 binding sequence directly downstream of the gene. These cells also stably express miR-30. Control compounds used were compound C3 (provided by collaborator), N6-phenyladenosine (MP Biomedicals, 0215379625), and DMSO. Assay Summary: 6uL of HeLa miR-30-FLuc cells in assay buffer (DMEM, Invitrogen #21063-029; 10% FBS, HyClone #SH30071.03) were dispensed at 1000cells/well (1.7 x 10^5 cells/mL) into Greiner solid-white TC-treated 1536-well plates using a Multidrop Combi (Thermo Fisher Scientific). Plates were incubated for one hour at 37 degree Celsius, 95% humidity, 5% CO2. These assay plates were then treated with 23nL of compound or DMSO using a Kalypsys pin tool, which allows for delivery of a 24-point titration of each compound to the assay plate, with a final compound concentration ranging from approximately 40uM to 5pM. Assay plates were then incubated for 48 hours. After incubation, plates were allowed to come to RT for one hour prior to delivery of 3uL of 3X luciferase detection reagent. After a 15 minute incubation to allow for cell lysis, luciferase activity was measured using a ViewLux CCD imager (PerkinElmer), with an average exposure time of 2-12 seconds. Keywords: NIH Roadmap, MLPCN, MLSMR, qHTS, miR-21, miR-30, microRNA, firefly luciferase, FLuc.
Structure (SMILES),Potency,"activity change, negative = inhibition"
CC(=O)N1CCc2cc(CNC(=O)Cc3ccc(F)cc3)ccc21,10 µM (active),–
CN(C)c1ccc(CNC(=O)C2COc3ccccc3C2)cc1 (stereo not given),–,-18.4%
C/C(=N/NC(=O)c1ccccc1)c1ccc(NC(=O)C(F)(F)F)cc1,–,-12.5%
Cc1cc(N2CCN(C)CC2)nc2ccc(NC(=O)c3ccccc3F)cc12,10 µM (active),–
Cc1ccc(C(=O)Nc2ccc3c(c2)ncn3C)cc1,2.83 µM (active),–
CC(C)c1cc(C(=O)Nc2cccnc2)no1,3.56 µM (active),–
CCC(=O)Nc1sc(C(=O)Nc2ccccc2)c(C)c1C(=O)OC,11.3 µM (active),–
CCCOc1ccc(OC(=O)c2ccc(-c3ccc(CCC)cn3)cc2)cc1,1.59 µM (active),–
CC(C)(C)C1CCc2nc(NC(=O)Cc3ccc(Cl)cc3)sc2C1 (stereo not given),–,-15%
Cc1ccc2nc(-c3ccc(NC(=O)c4ccc(S(C)(=O)=O)cc4)cc3)sc2c1,–,-8.74%
Cc1ccc2c(Cl)c(C(=O)Nc3ccc4c(c3)OCO4)sc2c1,1.59 µM (active),–
Cc1ccccc1NC(=O)c1cc2c([nH]c1=O)CC(C)(C)CC2=O,0.634 µM (active),–
O=C(Nc1sc2c(c1C(=O)NCc1ccco1)CCCC2)c1cc(=O)c2ccccc2o1,7.11 µM (active),–
CCC(C)C(=O)N1CCCC(c2nc(-c3cccs3)no2)C1 (stereo not given),6.34 µM (active),–
COc1ccc(Nc2nc(C)c3ccccc3n2)cc1,11.3 µM (active),–
CCc1cc(C(=O)Nc2ccccc2)cs1,2.83 µM (active),–
Cc1ccccc1OCc1nc2c3cnn(-c4ccccc4F)c3ncn2n1,20 µM (active),–
COc1ccc(CNc2nc(-c3ccco3)nn2C(=O)c2ccccc2Cl)cc1,22.5 µM (active),–
CCOCCCNC(=O)c1cc2c(=O)n3ccccc3nc2s1,11.3 µM (active),–
CC(C)(C)CC(=O)Nc1nnc(-c2cccs2)s1,5.04 µM (active),–

Structure (SMILES),Potency,"activity change, negative = inhibition"
CCC(CC)C(=O)Nc1nnc(S(=O)(=O)N2CCCCCC2)s1,–,10.7%
CN(c1ccccc1)S(=O)(=O)c1nnc(NC(=O)c2ccco2)s1,–,0.66%
Cc1ccccc1C(=O)Nc1nnc(-c2ccco2)o1,12.6 µM (active),–
Cc1ccc(-c2cc(C(=O)NCC3CCCO3)no2)cc1 (stereo not given),3.56 µM (active),–
Cc1ccc(NC(=O)c2ccc(-c3ccccc3)s2)cc1,5.04 µM (active),–
COc1ccccc1N1CCN(C(=O)c2nc(-c3ccc(C)cc3)n3c2CCCCC3)CC1,–,8.55%
Cc1cc(C)c2c(N)c(C(=O)Nc3ccccc3C(F)(F)F)sc2n1,11.3 µM (active),–
CCC(C)NC(=O)CCCn1c(=O)c2cccn2c2ccccc21 (stereo not given),–,-2.15%
CCc1ccc(C(=O)NCc2cccs2)s1,20 µM (active),–
CC(=O)O[C@H]1C[C@@]2(C)[C@@H](C[C@@H](O)[C@H]3[C@@]4(C)CC[C@@H](O)[C@@H](C)C4CC[C@@]32C)/C1=C(\CCC=C(C)C)C(=O)O (stereo not given in full),–,-1.25%
Cc1cccc(NC(=O)Nc2ccc(Br)cc2)n1,4.49 µM (active),–
CCCCc1nn2c(=O)cc(COC(=O)c3cccc(NC(=O)c4cccc(C)c4)c3)nc2s1,4 µM (active),–
CCOC(=O)C1CCN(C(=O)c2ccc(-n3ccc4ccccc43)s2)CC1,11.3 µM (active),–
COCCNC(=O)c1ccc2c(c1)ncn2-c1ccc(F)c(F)c1,22.5 µM (active),–
CC(=O)c1ccc(Oc2ncnc3c2oc2ccccc23)cc1,3.18 µM (active),–
O=C(NC1CCCCCC1)C1CCN(C(=O)N2CCOc3ccc(Cl)cc32)CC1,–,-4.96%
CCOC(=O)c1cccc(NC(=O)c2cc(CN3CCCC3)on2)c1,4.49 µM (active),–
CCCCN1CCc2c([nH]c3ccccc23)C1=O,11.3 µM (active),–
Cc1ccc(-n2ncc3c(Nc4ccc5c(c4)OCCO5)ncnc32)cc1Cl,10 µM (active),–
CC(c1ccccn1)N(C)C(=O)c1ccc2nc(Cc3cccc(Cl)c3)oc2c1 (stereo not given),6.34 µM (active),–
